# Laboratory results reported in PubChem BioAssay AID995 (National Center for Advancing Translational Sciences (NCATS), 2007).
# About 710 (0.99%) of roughly 72,000 compounds were called active. A call without a number means that no potency is given here. Roughly 7% stayed inconclusive and do not appear here. The sample holds actives, similar compounds and a random draw of the others, so the mix is not that of the screen. Calls come from the whole dose curve; as a rule, active = well fitted inhibition curve with a large enough effect; inconclusive = small, poorly fitted or top-dose-only effect; inactive = no such curve, though single readings can be large or run the other way.
# Test: qHTS Assay for Inhibitors of the ERK Signaling Pathway using a Homogeneous Screening Assay; note: nearly all actives have a fitted effect of over 55% in size
# Conditions: HEK293-V1b, vasopressin-stimulated pERK AlphaScreen; series mostly up to 57.5 µM
# Procedure, shortened: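 V1b-HEK293 cells; cpd 30 min 37C; 25 nM vasopressin 5 min; lyse 10 min; AlphaScreen beads 5 hr RT. Normalized to DMSO basal and 25 nM vasopressin; AC50 by Hill fit.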
# Potency is the fitted concentration of half-maximal effect.
SMILES,Potency,"activity, negative = inhibition"
Fc1cccc(/C=N\N=C/c2cccc(F)c2)c1,inactive,–
Nc1nc2c(nc(Cl)n2C2OC(CO)C(O)C2O)c(=O)[nH]1 (configuration not stated),inactive,–
C=C1C(=O)C23C(O)C1CCC2[C@]12COC3(O)C(O)C1C(C)(C)CC[C@H]2O (some centres not stated),inactive,–
COC(=O)C1=C(C)NC2=C(C(=O)c3ccccc32)C1c1ccc(-c2ccc(C(=O)O)cc2)o1 (configuration not stated),25.1 µM (active),–
O=C(OCC(COC(=O)c1ccccc1)(COC(=O)c1ccccc1)COC(=O)c1ccccc1)c1ccccc1,inactive,–
Cc1cccc(CNc2cc(-c3ccccc3Cl)ncn2)c1,inactive,–
C=CC(=C)CCC=C(C)C,inactive,–
COC(=O)CC1C(C)(C)C(OC(C)=O)C2CC3=C4CC(=O)OC(c5ccoc5)[C@]4(C)CCC3[C@@]1(C)C2=O (some centres not stated),inactive,–
O=C1NS(=O)(=O)c2ccccc21,inactive,–
Cc1nc2cnc(N3CCNCC3)nc2n(CCc2ccccc2)c1=O,inactive,–
O=C(NC1CCCCC1)C1c2ccccc2C(=O)N1Cc1ccco1 (configuration not stated),inactive,–
N#CC1=C(N)OC2=C(C(=O)CCC2)C1C1CC=CCC1 (configuration not stated),inactive,–
O=C1c2ccccc2C(Nc2ccc3c(c2)OCCO3)N1Cc1ccco1 (configuration not stated),25.1 µM (active),–
Cn1c(=O)[nH]c(=O)c2c1nc(Br)n2CCCCSc1nc2ccccc2o1,31.6 µM (active),–
NCCNCC1CCNCC1,–,-16% [at 11.5 µM] (inactive)
O=C(CSc1n[nH]c(-c2cccnc2)n1)Nc1ccnc2ccccc12,20 µM (active),–
CC1C(O)CC2C(C(=O)O)=CO[C@@H](O[C@H]3OC(CO)C(O)C(O)C3O)C21 (some centres not stated),inactive,–
Nc1nc2[nH]c(=O)c(=O)[nH]c2c(=O)[nH]1,inactive,–
C=C[C@](C)(O)CCC1C(=C)CCC2[C@@](C)(CO)CCC[C@@]12C (some centres not stated),inactive,–
S=c1c2[nH]cnc2ncn1CCSc1ncnc2nc[nH]c12,–,-0.588% [at 11.5 µM] (inactive)
O=C(c1cnccn1)N1CCC2(CCCN(Cc3ccccc3)C2)CC1,inactive,–
COc1ccccc1-c1nnc(SCC(=O)N2CC(C)CC(C)C2)o1 (configuration not stated),inactive,–
FC(F)(F)c1ccc(CN2C[C@@H]3C(c4ccccc4)C4(c5ccccc5)CC3(C4)[C@H]2c2ccccc2)cc1 (some centres not stated),inactive,–
Oc1cc(O)c2c(c1)OC(c1ccc(O)c(O)c1)C(O)C2 (configuration not stated),inactive,–
COC(=O)NC(c1ccccc1)[C@]1(C(C)=O)CCCC1=O (some centres not stated),–,-3.18% [at 11.5 µM] (inactive)
COc1cccc(Cn2c(=O)cnc3cncnc32)c1,inactive,–
O=c1c(CCc2ccccc2)nc2cnc(N3CCNCC3)nc2n1Cc1cccs1,inactive,–
